From PubChem BioAssay (Tox21)
Where “and” joins values, the source holds several entries; their conditions need not be identical. Identical values can stand only once. Some compounds were tested as several samples or in several runs, with calls that do not always agree. Calls of active or inactive are those of the source. A call without a number means that no potency is given here. Unless noted, the call rests on the fitted dose curve; in most records, active means well fitted curve in the direction sought with a large enough effect in the repeat runs; inconclusive means weak or mixed curves; inactive means no such curve, though single readings can be large; an effect the other way counts as inactive or inconclusive.

What was measured:
[1] = qHTS assay to identify small molecule antagonists of the thyroid receptor (TR) signaling pathway - cell viability counter screen (AID 743064); settings: GH3.TRE-Luc viability, CellTiter-Fluor, 24 h; series mostly up to 70.3 µM; further: nearly all actives have a fitted effect of over 50% in size; further: potency means the concentration at half of the fitted maximal effect
Outline: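 Plate GH3.TRE-Luc cells; incubate 4 h at 37 °C; add compound, then T3 to 1 nM final; incubate 23.5 h; add CellTiter-Fluor; incubate 30 min at 37 °C, 5% CO2; read fluorescence.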

[2] = qHTS assay to identify small molecule antagonists of the thyroid receptor (TR) signaling pathway (AID 743065); settings: GH3.TRE-Luc, T3-stimulated luciferase inhibition, 23.5 h; series mostly up to 70.3 µM; further: potency means the concentration at half of the fitted maximal effect; nearly all actives have a fitted effect of over 55% in size
Outline: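 GH3.TRE-Luc rat pituitary cells carrying two TR response elements driving luciferase were plated for 4 h, given compound plus 1 nM T3 (final), and incubated 23.5 h at 37 C. ONE-Glo luminescence measured reporter inhibition; CellTiter-Fluor fluorescence tracked cytotoxicity.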

[3] = qHTS assay to identify small molecule antagonists of the estrogen receptor alpha (ER-alpha) signaling pathway - cell viability counter screen (AID 743074; calls by dose curve;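 further: HEK293 cells carrying ER-alpha-UAS-bla reporter stimulated with 17beta-estradiol; nearly all actives have a fitted effect of over 45% in size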; further: potency means the concentration at half of the fitted maximal effect); settings: ERalpha-bla HEK293 viability, CellTiter-Glo luminescence, 18 h; series mostly up to 69.4 µM
[4] = qHTS assay to identify small molecule antagonists of the estrogen receptor alpha (ER-alpha) signaling pathway using the BG1 cell line (AID 743080; calls by dose curve;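 further: BG1 cells stimulated with 17beta-estradiol alongside compound; nearly all actives have a fitted effect of over 25% in size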; further: potency means the concentration at half of the fitted maximal effect); settings: BG1Luc4E2 ERE-luciferase antagonist mode, luminescence; series mostly up to 70.3 µM
Outline: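 After 5 days in phenol-red-free 10% charcoal-stripped FBS medium, BG1-Luc-4E2 cells were seeded, left 24 h at 37 C, co-treated with compounds and 17beta-estradiol for 21.5 h, then assayed for viability and luciferase.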

[5] = qHTS assay to identify small molecule antagonists of the estrogen receptor alpha (ER-alpha) signaling pathway using the BG1 cell line - cell viability counter screen (AID 743081); settings: BG1Luc4E2 viability, CellTiter-Fluor, 22 h; series mostly up to 70.3 µM;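 further: compound given together with 17beta-estradiol as the ER stimulus; nearly all actives have a fitted effect of over 45% in size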; further: potency means the concentration at half of the fitted maximal effect
Aromatase (Homo sapiens) = Aromatase (Homo sapiens) (UniProt P11511); assay: qHTS assay to identify aromatase inhibitors (AID 743083); settings: MCF-7 aro ERE, testosterone-driven ERE luciferase, 24 h; series mostly up to 70.3 µM; further: nearly all actives have a fitted effect of over 55% in size; further: potency means the concentration at half of the fitted maximal effect
[6] = qHTS assay to identify aromatase inhibitors - cell viability counter screen (AID 743084); settings: MCF-7 aro ERE viability, CellTiter-Fluor, 24 h; series mostly up to 70.3 µM;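 further: cells stimulated with testosterone during compound exposure; nearly all actives have a fitted effect of over 55% in size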; further: potency means the concentration at half of the fitted maximal effect
[7] = target: Aryl hydrocarbon receptor (Homo sapiens) (UniProt P35869); assay: qHTS assay to identify small molecule that activate the aryl hydrocarbon receptor (AhR) signaling pathway (AID 743085); settings: HepG2 AhR-luc (HG2L7.5c1), luciferase, 24 h; series mostly up to 70.3 µM; further: nearly all actives have a fitted effect of over 15% in size; further: potency means the concentration at half of the fitted maximal effect;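 on activation: HG2L7.5c1 human HepG2 liver cells with stably integrated DRE-driven firefly reporter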
Outline: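 Steps: seed HepG2-AhR-luc cells; allow 5 h at 37C; pin-transfer test compound or vehicle; incubate 24 h at 37C; add viability dye (30 min, 37C) and read fluorescence; add luciferase substrate (30 min, RT) and read luminescence.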

[8] = qHTS assay to identify small molecule that activate the aryl hydrocarbon receptor (AhR) signaling pathway - cell viability counter screen (AID 743086); settings: HepG2-AhR-luc viability, CellTiter-Fluor, 24 h; series mostly up to 70.3 µM; further: nearly all actives have a fitted effect of over 45% in size; further: potency means the concentration at half of the fitted maximal effect
Outline: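 HepG2-AhR-luc (HG2L7.5c1) cells, 4000/well, were preincubated 5 h at 37C, exposed to compound in qHTS format for 24 hr at 37C, then given CellTiter-Fluor for 30 min; viability was read as fluorescence in the reporter wells.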

[9] = qHTS assay to identify small molecule antagonists of the peroxisome proliferator-activated receptor gamma (PPARg) signaling pathway - cell viability counter screen (AID 743194); settings: PPARg-bla HEK293H viability, CellTiter-Glo luminescence, 17 h, co-treated with 50 nM rosiglitazone; series mostly up to 62.6 µM; further: nearly all actives have a fitted effect of over 55% in size; further: potency means the concentration at half of the fitted maximal effect
Outline: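 PPARg-UAS-bla HEK293H cells were plated, rested 5 h at 37 C, then treated with compounds plus rosiglitazone (50 nM final) for 17 h at 37 C; viability was then read by CellTiter-Glo luminescence after 30 min at room temperature.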

[10] = qHTS assay for small molecule agonists of the antioxidant response element (ARE) signaling pathway (AID 743202; active means well fitted activation curve with a large enough effect in the signal ratio in the repeat runs, not every such curve was filed as active; inconclusive means weak or mixed curves, or effect the other way; inactive means no such curve, though single readings can be large or run the other way; the % refers to the signal ratio; further: potency means the concentration at half of the fitted maximal effect); settings: HepG2 ARE-bla reporter, beta-lactamase FRET, 16 h; series mostly up to 73.3 µM
Outline: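 Following a 16 h, 37 C exposure of reporter HepG2 cells (ARE-driven beta-lactamase, 2,000 cells/well) to compounds, FRET substrate was applied for 2 h at room temperature and fluorescence intensity recorded.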

[11] = qHTS assay for small molecule agonists of the antioxidant response element (ARE) signaling pathway - cell viability counter screen (AID 743203; calls by dose curve; further: nearly all actives have a fitted effect of over 55% in size; further: potency means the concentration at half of the fitted maximal effect); settings: ARE-bla HepG2 viability, CellTiter-Glo luminescence, 16 h; series mostly up to 73.3 µM
Outline: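 ATP content via CellTiter-Glo luminescence served as the viability measure. Cells: ARE-bla HepG2, 2,000 per well. Exposure: 16 hrs, 37C/5% CO2.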

[12] = qHTS assay for small molecule activators of the heat shock response signaling pathway - cell viability counter screen (AID 743209); settings: HSE-bla HeLa viability, CellTiter-Glo luminescence, 5 h; series mostly up to 62.6 µM; further: nearly all actives have a fitted effect of over 50% in size; further: potency means the concentration at half of the fitted maximal effect
Outline: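 Compounds dissolved in DMSO were added to overnight-plated HSE-bla HeLa cells and left 5 h at 37 C. Cell viability was quantified by luminescence using CellTiter-Glo.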

[13] = target: Estrogen receptor (Homo sapiens) (UniProt P03372); assay: qHTS assay to identify small molecule agonists of the estrogen receptor alpha (ER-alpha) signaling pathway (AID 743075; calls by dose curve;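 further: HEK293 GripTite cells with ER-alpha and UAS-driven beta-lactamase reporter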; further: potency means the concentration at half of the fitted maximal effect); settings: HEK293 ER-alpha-UAS-bla, beta-lactamase FRET ratio, 18 h; activation: at 70.1 µM (top of the series)
[14] = target: Peroxisome proliferator-activated receptor gamma (Homo sapiens) (UniProt P37231); assay: qHTS assay to identify small molecule agonists of the peroxisome proliferator-activated receptor gamma (PPARg) signaling pathway (AID 743094; active means well fitted activation curve with a large enough effect in the signal ratio in the repeat runs, not every such curve was filed as active; inconclusive means weak or mixed curves, or effect the other way; inactive means no such curve, though single readings can be large or run the other way; the % refers to the signal ratio); settings: HEK293H PPARg-UAS-bla, beta-lactamase FRET ratio, 17 h; series mostly up to 57 µM
Outline: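 Agonism was assessed in a beta-lactamase reporter system, HEK293H cells with a stably integrated UAS-bla construct under PPARg control; the 17 h treatment at 37C preceded a 1 h room-temperature FRET substrate read.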

[15] = test system: thyroid hormone receptor (rat, GH3 cells); assay: qHTS assay to identify small molecule agonists of the thyroid receptor (TR) signaling pathway (AID 743066; calls by dose curve); settings: GH3.TRE-Luc cells, TR agonist luciferase, 24 h; series mostly up to 83.9 µM
[16] = target: Estrogen receptor (Homo sapiens) (UniProt P03372); assay: qHTS assay to identify small molecule antagonists of the estrogen receptor alpha (ER-alpha) signaling pathway (AID 743069; active means well fitted curve in the direction sought with a large enough effect in the signal ratio in the repeat runs, not every such curve was filed as active; inconclusive means weak or mixed curves, or effect the other way; inactive means no such curve, though single readings can be large or run the other way; the % refers to the signal ratio; further: potency means the concentration at half of the fitted maximal effect); settings: HEK293 ER-alpha-UAS-bla, beta-lactamase ratio, antagonist mode; series mostly up to 69.4 µM
Outline: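 A 17beta-estradiol challenge was applied right after compound transfer to ER-alpha-UAS-bla HEK293 cells previously kept in charcoal-stripped serum. Plates stood 18 hr at 37C and 5% CO2; fluorescence was read following 2 hr FRET substrate loading at room temperature.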

[17] = target: Estrogen receptor (Homo sapiens) (UniProt P03372); assay: qHTS assay to identify small molecule agonists of the estrogen receptor alpha (ER-alpha) signaling pathway using the BG1 cell line (AID 743079); settings: BG1Luc4E2 cells, ERE-luciferase agonist, 22 h; at 70.3 µM (top of the series); further: nearly all actives have a fitted effect of over 20% in size
[18] = qHTS assay for small molecule activators of the heat shock response signaling pathway (AID 743210; active means well fitted activation curve with a large enough effect in the signal ratio in the repeat runs, with a control signal flat, not every such curve was filed as active; inconclusive means weak or mixed curves; the % refers to the signal ratio); settings: HeLa HSE-bla reporter, beta-lactamase ratio, 5 h; series mostly up to 62.6 µM
Outline: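 Heat shock element–beta-lactamase HeLa reporter cells; qHTS with compounds for 5 h at 37 C; detection by FRET substrate fluorescence after 2.5 h at RT.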

[19] = target: Peroxisome proliferator-activated receptor gamma (Homo sapiens) (UniProt P37231); assay: qHTS assay to identify small molecule antagonists of the peroxisome proliferator-activated receptor gamma (PPARg) signaling pathway (AID 743191; calls by dose curve; further: nearly all actives have a fitted effect of over 30% in size; further: potency means the concentration at half of the fitted maximal effect); settings: HEK293H PPARg-UAS-bla, beta-lactamase ratio, antagonist, 17 h; series mostly up to 62.6 µM
Outline: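 GeneBLAzer PPARg UAS-bla HEK293H cells carrying a UAS-driven beta-lactamase reporter were plated at 3000 cells/well, preincubated 5 h at 37C, then given compound for 17 h at 37C; LiveBLAzer B/G FRET substrate was read after 1 h at room temperature.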

Sequence of Aryl hydrocarbon receptor (Homo sapiens) (P35869 whole entry, looked up): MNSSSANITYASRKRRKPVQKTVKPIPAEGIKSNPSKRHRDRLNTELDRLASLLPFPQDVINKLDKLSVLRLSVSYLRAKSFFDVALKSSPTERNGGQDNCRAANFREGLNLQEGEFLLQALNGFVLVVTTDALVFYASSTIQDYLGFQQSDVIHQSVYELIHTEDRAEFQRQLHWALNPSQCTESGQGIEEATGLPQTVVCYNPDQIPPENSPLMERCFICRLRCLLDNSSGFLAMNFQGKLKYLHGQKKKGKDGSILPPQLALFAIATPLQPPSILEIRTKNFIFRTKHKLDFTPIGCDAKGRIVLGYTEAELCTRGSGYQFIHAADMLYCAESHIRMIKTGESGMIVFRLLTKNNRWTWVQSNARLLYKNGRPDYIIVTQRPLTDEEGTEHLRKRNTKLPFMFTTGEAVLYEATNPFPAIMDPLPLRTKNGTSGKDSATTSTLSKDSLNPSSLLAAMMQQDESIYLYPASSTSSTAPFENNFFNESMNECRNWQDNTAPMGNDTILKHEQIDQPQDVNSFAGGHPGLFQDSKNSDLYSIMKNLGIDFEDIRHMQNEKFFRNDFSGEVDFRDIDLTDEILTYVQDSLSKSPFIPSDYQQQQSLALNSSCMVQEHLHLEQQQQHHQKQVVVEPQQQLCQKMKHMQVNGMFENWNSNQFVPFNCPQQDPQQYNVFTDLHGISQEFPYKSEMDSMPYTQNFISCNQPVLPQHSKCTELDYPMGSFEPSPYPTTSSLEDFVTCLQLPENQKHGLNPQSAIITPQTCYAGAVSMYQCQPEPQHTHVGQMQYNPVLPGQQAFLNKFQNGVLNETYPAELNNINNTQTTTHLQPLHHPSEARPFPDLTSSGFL
Sequence of Peroxisome proliferator-activated receptor gamma (Homo sapiens) (P37231 whole entry, looked up): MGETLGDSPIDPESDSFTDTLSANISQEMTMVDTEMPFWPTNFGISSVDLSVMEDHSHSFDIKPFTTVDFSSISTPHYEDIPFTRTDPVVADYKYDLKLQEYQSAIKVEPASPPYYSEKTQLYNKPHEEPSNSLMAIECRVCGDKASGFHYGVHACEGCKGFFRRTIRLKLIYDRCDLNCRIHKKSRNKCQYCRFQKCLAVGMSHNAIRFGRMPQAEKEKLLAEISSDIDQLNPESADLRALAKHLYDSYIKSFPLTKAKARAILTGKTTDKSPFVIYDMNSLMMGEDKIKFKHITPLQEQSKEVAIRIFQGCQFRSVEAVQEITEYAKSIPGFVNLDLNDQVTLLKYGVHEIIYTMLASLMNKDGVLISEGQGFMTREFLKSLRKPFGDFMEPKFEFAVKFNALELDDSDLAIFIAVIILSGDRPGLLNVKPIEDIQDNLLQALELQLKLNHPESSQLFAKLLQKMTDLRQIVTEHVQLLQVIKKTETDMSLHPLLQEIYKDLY
Sequence of Aromatase (Homo sapiens) (P11511 whole entry, looked up): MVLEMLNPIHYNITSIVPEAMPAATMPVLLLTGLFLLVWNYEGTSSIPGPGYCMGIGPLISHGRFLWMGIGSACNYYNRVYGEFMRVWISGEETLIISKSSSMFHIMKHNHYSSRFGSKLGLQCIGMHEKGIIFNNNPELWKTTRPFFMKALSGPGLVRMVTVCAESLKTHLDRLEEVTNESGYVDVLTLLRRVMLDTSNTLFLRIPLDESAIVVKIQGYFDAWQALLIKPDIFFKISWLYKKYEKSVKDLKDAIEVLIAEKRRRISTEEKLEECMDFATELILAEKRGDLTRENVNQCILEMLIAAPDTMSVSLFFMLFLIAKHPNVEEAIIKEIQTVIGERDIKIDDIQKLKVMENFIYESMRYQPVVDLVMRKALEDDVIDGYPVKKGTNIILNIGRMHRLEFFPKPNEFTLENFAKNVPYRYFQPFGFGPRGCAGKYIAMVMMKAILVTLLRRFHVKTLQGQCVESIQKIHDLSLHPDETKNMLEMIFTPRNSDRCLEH
Sequence of Estrogen receptor (Homo sapiens) (P03372 whole entry, looked up): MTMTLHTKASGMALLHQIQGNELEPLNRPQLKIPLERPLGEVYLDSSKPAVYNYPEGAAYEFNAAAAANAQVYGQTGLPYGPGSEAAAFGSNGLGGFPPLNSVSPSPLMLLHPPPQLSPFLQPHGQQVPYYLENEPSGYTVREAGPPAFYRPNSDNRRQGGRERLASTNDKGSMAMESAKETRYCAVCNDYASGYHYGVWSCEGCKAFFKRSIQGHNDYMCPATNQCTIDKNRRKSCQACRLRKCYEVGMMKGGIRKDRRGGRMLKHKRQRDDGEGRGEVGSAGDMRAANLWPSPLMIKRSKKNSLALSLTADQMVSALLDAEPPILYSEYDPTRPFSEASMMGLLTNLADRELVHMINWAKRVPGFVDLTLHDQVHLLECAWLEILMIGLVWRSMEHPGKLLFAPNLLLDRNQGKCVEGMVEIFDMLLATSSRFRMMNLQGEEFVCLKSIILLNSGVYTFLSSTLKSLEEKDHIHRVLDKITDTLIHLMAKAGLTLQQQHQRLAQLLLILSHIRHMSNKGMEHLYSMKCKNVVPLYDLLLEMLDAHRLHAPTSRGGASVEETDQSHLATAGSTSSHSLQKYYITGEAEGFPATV

Row | Compound | Potency [1] | Potency [2] | Potency [3] | Potency [4] | Potency [5] | Potency (Aromatase (Homo sapiens)) | Potency [6] | Potency [7] | Potency [8] | Potency [9] | Potency [10] | Potency [11] | Potency [12] | Potency [13] | Potency [14] | Potency [15] | Potency [16] | activation [17] | Potency [18] | Potency [19]
1 | CCN1/C(=C/C=C/c2sc3ccccc3[n+]2CC)Sc2ccccc21 | 1.68 µM (active) | 841 nM (active) | 10.7 µM (active) | 2.98 µM (active) | 9.44 µM (active) | 1.5 µM (active) | 5.96 µM (active) | 2.66 µM (active) | 6.68 µM (active) | 14.6 µM (active) | 1.16 µM (active) | 13 µM (active) | 13 µM (active) |  |  |  |  |  |  | 
2 | CC(C)(C)CC(C)(C)c1ccc(OCCOCC[N+](C)(C)Cc2ccccc2)cc1 | 16.8 µM (active) and 13.7 µM (active) | 16.8 µM (active) and 13.7 µM (active) | 19 µM (active) and 19.5 µM (active) |  | inactive and 61.1 µM (active) | 23.7 µM (active) and 12.2 µM (active) | 23.7 µM (active) and 24.3 µM (active) | inactive | inactive and 61.1 µM (active) | 19.5 µM (active) and 29.8 µM (active) |  | 21.7 µM (active) and 29.8 µM (active) | 34.6 µM (active) | inactive | inactive |  |  |  |  | 
3 | Cc1ccc2oc(CN(Cc3ccccc3)C(=O)Nc3c(F)cc(F)cc3F)c(-c3ccc(Cl)cc3)c2c1 | inactive |  | inactive |  | inactive |  | inactive |  | inactive | inactive |  | inactive | inactive | inactive |  | inactive | inactive | -12.5% (inactive) |  | 
4 | COc1cccc(N)c1 | inactive |  | inactive |  | inactive |  |  |  | inactive |  |  | inactive | inactive |  |  | inactive |  |  | inactive | 
5 | O=S1(=O)CC(Cl)(Cl)C(Cl)(Cl)C1 | 1.93 µM (active) |  | 49 µM (active) |  | 30.6 µM (active) | 1.93 µM (active) | 2.17 µM (active) | inactive |  | 5.49 µM (active) |  | 4.33 µM (active) | 1.95 µM (active) | 12.3 µM [inconclusive] (active) |  |  | 21.9 µM [inconclusive] (active) |  |  | 
6 | CC1=NC(C)OC1C (configuration not stated) | inactive |  | inactive | inactive | inactive | inactive | inactive | inactive |  | inactive | 30.6 µM (active) |  | inactive | inactive |  | inactive |  |  | inactive | 
7 | CCN(CC)CCNC(=O)c1c(C)[nH]c(/C=C2\C(=O)Nc3ccc(F)cc32)c1C | 26.6 µM (active) |  | inactive |  | 9.44 µM (active) |  | 26.6 µM (active) |  |  | 16.8 µM (active) |  | 29.8 µM (active) |  |  |  |  |  |  | inactive | 
8 | CCCCCCCCS(=O)C(C)Cc1ccc2c(c1)OCO2 (configuration not stated) | 69.9 µM (active) |  | inactive |  | inactive |  |  | 27.8 µM (active) | inactive | inactive | 19.7 µM (active) |  |  | inactive |  | inactive |  |  |  | 56 µM (active)
9 | CSc1ccc2c(c1)C(N1CCN(C)CC1)Cc1ccccc1S2 (configuration not stated) | 7.5 µM (active) |  |  |  | inactive |  |  | inactive | 29.8 µM (active) | 18.8 µM (active) |  |  | inactive | inactive |  |  |  | -16.2% (inactive) | inactive | 
10 | COc1ccc(C(=O)/C(Br)=C\C(=O)O)cc1 | 21.7 µM (active) |  | inactive |  | inactive | 48.6 µM (active) | 17.2 µM (active) | inactive | inactive |  |  |  | inactive | inactive |  | inactive |  | 0.472% (inactive) |  | 
11 | Cc1cc(C2CCCCC2)n(O)c(=O)c1 | 2.54 µM (active) |  |  |  | inactive |  | 12.7 µM (active) | inactive | inactive |  |  |  | inactive | inactive |  |  | 2.88 µM [inhibitor] (active) |  |  | 
12 | N=C1N=C(N)c2cc3ccccc3cc21 | 12.9 µM (active) |  |  |  |  | 19.9 µM (active) | 61.1 µM (active) | 11.2 µM (active) |  | 54.9 µM (active) |  | 43.3 µM (active) | 25.9 µM (active) |  |  | inactive |  |  |  | 
13 | CCCCCCC[N+](CC)(CC)CCCCc1ccc(Cl)cc1 | inactive |  | 8.11 µM (active) |  | inactive |  | inactive | inactive | inactive | inactive |  | inactive | inactive | inactive | inactive | inactive |  |  |  | inactive
14 | O=c1c(-c2ccccc2)c1-c1ccccc1 | 5.96 µM (active) |  | inactive |  | inactive | 29.8 µM (active) |  | inactive | inactive |  |  | inactive | inactive | inactive |  |  | 26.8 µM [inconclusive] (active) | -33.7% (inactive) |  | 
15 | CCCC1O[C@@H]2C[C@H]3[C@@H]4CCC5=CC(=O)C=C[C@]5(C)[C@H]4[C@@H](O)C[C@]3(C)[C@]2(C(=O)CO)O1 (some centres not stated) | inactive |  | inactive |  | inactive | inactive | inactive and 61.2 µM (active) | inactive | inactive | inactive | 30.7 µM (active) and 54.5 µM (active) | inactive | inactive |  | inactive | inactive |  |  | inactive | inactive
